Assay outcomes from PubChem BioAssay.
HP1b binding inh = HTS for Inhibitors of HP1-beta Chromodomain Interactions with Methylated Histone Tails; Chromobox protein homolog 1 (Homo sapiens), P83916; AlphaScreen HP1-beta / biotin-H3K9me3 peptide binding; Potency, µM (series often up to 114 µM), for the others: at the highest dose activity change, negative = inhibition, usual class: inhibitors; hit rate 0.56% among 390,000; further: nearly all actives have a fitted effect of over 70% in size
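HP1-beta protein (50 nM final) preincubated 30 min at room temperature with biotinylated H3(1-18)K9me3 peptide (50 nM) in PBS pH 7.4, 0.01% Tween-20, then compound added for 30 min. AlphaScreen streptavidin donor/nickel chelate acceptor beads (10 ug/mL final), 30 min dark, luminescence read.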
BAZ2B block = qHTS Assay for Inhibitors of BAZ2B. Bromodomain adjacent to zinc finger domain protein 2B (Homo sapiens), Q9UIF8. AID 504333, 2011. hit rate 4.4% among 360,000. AlphaScreen BAZ2B-H3K14Ac peptide displacement. Potency, µM (series often up to 114 µM), without a hit: at the top dose activity change, negative = inhibition, most hits filed as inhibitors; further: on the % scale 0 is the no-effect control and ±100 the full control effect; nearly all actives have a fitted effect of over 60% in size
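Complex of BAZ2B and biotin-H3K14Ac (50 nM apiece) forms over 30 min at RT, then faces library compounds up to 110 uM for another 30 min; AlphaScreen beads added, 20 min dark incubation, luminescence read.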
PLK1 PBD block = qHTS for Inhibitors of PLK1-PDB (polo-like kinase 1 - polo-box domain): Primary Screen. Serine/threonine-protein kinase PLK1 (Homo sapiens), P53350. Plk1 PBD binding of FITC phosphopeptide, fluorescence polarization. Potency, µM, for inactives: max response, negative = inhibition, actives largely listed as inhibitors. hit rate 2.8% among 360,000; further: series mostly up to about 57 µM; on the % scale 0 is the no-effect control and ±100 the full control effect; nearly all actives have a fitted effect of over 65% in size
Target sequence (P53350 whole entry, looked up, the tested form may be a part): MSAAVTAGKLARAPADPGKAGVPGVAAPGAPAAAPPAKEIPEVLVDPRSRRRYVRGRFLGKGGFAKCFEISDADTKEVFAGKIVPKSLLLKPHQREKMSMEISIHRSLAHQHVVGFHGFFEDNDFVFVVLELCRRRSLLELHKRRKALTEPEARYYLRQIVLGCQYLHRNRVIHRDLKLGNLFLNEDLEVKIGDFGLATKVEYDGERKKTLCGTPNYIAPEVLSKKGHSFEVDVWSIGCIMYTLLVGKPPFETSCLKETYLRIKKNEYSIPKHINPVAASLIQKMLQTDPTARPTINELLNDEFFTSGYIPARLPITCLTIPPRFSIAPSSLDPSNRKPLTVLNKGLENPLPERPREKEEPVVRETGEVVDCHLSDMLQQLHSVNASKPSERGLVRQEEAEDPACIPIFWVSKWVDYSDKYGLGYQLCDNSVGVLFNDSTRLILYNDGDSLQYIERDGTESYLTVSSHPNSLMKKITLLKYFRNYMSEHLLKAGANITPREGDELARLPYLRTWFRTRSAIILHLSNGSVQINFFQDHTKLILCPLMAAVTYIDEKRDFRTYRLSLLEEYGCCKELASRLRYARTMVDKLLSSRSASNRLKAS
G9a inh = qHTS Assay for Inhibitors of Histone Lysine Methyltransferase G9a; G9a H3K9 monomethylation, AlphaScreen, 2 h; Potency, µM (doses to about 102 µM), for the others: top-dose activity, negative = inhibition, usual class: inhibitors; hit rate 8.8% among 350,000; AID 504332, 2011; further: on the % scale 0 is the no-effect control and ±100 the full control effect; nearly all actives have a fitted effect of over 75% in size
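Quantitative HTS format: methyltransferase activity on a biotin-tagged H3K9 peptide is measured by AlphaScreen, using a rabbit anti-monomethyl-H3K9 antibody with streptavidin donor and anti-IgG acceptor beads. Final levels are 20 nM enzyme, 500 nM peptide, 20 uM SAM; 2 h RT.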
JMJD2A Tudor inh = qHTS Assay for Inhibitors of JMJD2A-Tudor Domain; Lysine-specific demethylase 4A (Homo sapiens), O75164; AlphaScreen JMJD2A-Tudor / H3K4me3 peptide binding; Potency, µM (top dose mostly 114 µM), without a hit: at the top dose activity change, negative = inhibition, usual class: inhibitors; hit rate 4.4% among 390,000; AID 504339, 2011; further: on the % scale 0 is the no-effect control and ±100 the full control effect; nearly all actives have a fitted effect of over 50% in size
Sfp PPTase inh = qHTS Assay for Inhibitors of Bacillus subtilis Sfp phosphopantetheinyl transferase (PPTase); Potency, µM, for the others: largest response in the series, negative = inhibition, hits mostly inhibitors; hit rate 3.5% among 310,000; Biochemical Sfp PPTase activity, qHTS; AID 1490, 2009;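 further: the enzyme is Sfp with the accession as filed and its product quenches rhodamine fluorescence; 0% = enzyme reaction without inhibitor and -100% = no enzyme wells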
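Step 1, compound plus 15 nM Sfp-PPTase, 15 min, room temperature. Step 2, add rhodamine-CoA (5 uM) and BHQ-2-YbbR (12.5 uM). Step 3, read 525/598 nm fluorescence at 0 and 30 min.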
Numbers without * were called inactive; u = inconclusive; x = no result given; ! = not confirmed by another sample; [ ] = another dose, or the depositor's remark. In the library only some 12% were active in any assay of this set; here they are far more common. The call rests on the fitted dose curve; in most records, active means well fitted curve in the direction sought with a large enough effect; inconclusive means small, poorly fitted or top-dose-only effect, or another doubt; inactive means no such curve, though single readings can be large; an effect the other way counts as inactive or inconclusive. Potency means the concentration at half of the fitted maximal effect.

SMILES	HP1b binding inh	BAZ2B block	PLK1 PBD block	G9a inh	JMJD2A Tudor inh	Sfp PPTase inh
Cc1sc(NC(=O)c2ccco2)c(C(c2ccc(F)cc2)N2CCN(C)CC2)c1C (stereo not given)	u	50µM*	-5%	45µM*	56µM*	-14%
FC(F)(F)c1ccccc1CNCc1ccc2c(c1)OCO2	u	u	-10%	-63%	20µM*	-19%
CCn1c2ccccc2c2cc(C3C(C#N)=C(C)NC(C)=C3C#N)ccc21	55%	10%	5%	14%	9%	-11%
COC(=O)C1=C(C)N(Cc2ccccc2)C(=NCCCCO)N[C@H]1c1ccccc1	12%	u	7%	79µM*!	u	6%
Cc1cc(C)n2nc(CC(=O)NNC(=O)COc3ccccc3)nc2n1	35%	-9%	-10%	25µM*	-3%	2%
Cc1cc(C(=O)N/N=C/c2cccn2C)n[nH]1	20%	-27%	-3%	u	-3%	8%
COc1cccc([C@@H]2Oc3ccc(Br)cc3C[C@H]2OC(=O)Nc2ccc(OC(F)F)cc2)c1	x	x	x	x	x	-16%
CCC(CC)c1nnc(NC(=O)CS(=O)(=O)Cc2ccccc2)s1	23%	x	u	x	-8%	x
CC(C)C[C@@H](CN1CCCC1CN1C(=S)NC[C@@H]1Cc1ccc(O)cc1)N1C[C@H](Cc2ccc(O)cc2)N(CC2CCCCC2)C1=S (stereo not given in full)	-13%	x	19µM*	x	40µM*	x
CCCC(=O)Nc1cc2c3c(c1)C(C)C(=O)N3CCC2 (stereo not given)	54%	-1%	5%	3%	13%	6%
CCOC(=O)C1CCN(Cc2nc3ccccc3c(=O)n2-c2ccc(OCC)cc2)CC1	31%	-6%	-2%	9%[59 µM]	-11%	-9%
C=CCc1cc(Cl)ccc1OCCNCCN1CCOCC1	u	32µM*	-12%	10µM*	7.9µM*	u
CCOc1cccc(/C=N/NC(=O)c2cccnc2)c1O	58%	32µM*	-4%	32%	89µM*	20%
Cc1ccc2[nH]c(=O)c(Cc3ccccc3)c(O)c2c1	44%	u	-7%	8.9µM*	-3%[11.4 µM]	u
O=C(COc1ccccc1Cl)Nc1cc(NC(=O)COc2ccccc2Cl)cc(C(=O)O)c1	28%	50µM*	-21%	1%	-17%	-4%
CC[n+]1c(/C=C/Nc2ccccc2)oc2ccc(OC)cc21	48%	-6%	16%	u	10%	5%
Cc1ccc2nc(-c3ccc(C)o3)c(Nc3ccccc3)n2c1	1%	x	x	x	-31%	x
Cc1csc(NC(=O)COc2ccc3c(C)cc(=O)oc3c2)n1	23%	7%	-4%	-4%[59 µM]	-3%	9%
O=C(CCNC(=O)c1ccc(Br)cc1)Nc1nccs1	21%	-4%	8%	12%	0%	24%
O=C1c2ccccc2C(=O)c2cc(S(=O)(=O)Nc3ccccc3)ccc21	u	11µM*	8%	u	u	-25%
CC(=O)NC(c1ccc(C)cc1)c1cc(Cl)c2cccnc2c1O (stereo not given)	33%	0%	-3%	-1%[59 µM]	-29%	11%
CC1CCCC(=C\c2ccccc2)/C1=N/O (stereo not given)	u	3%	27µM*	10%[59 µM]	u	3%
COc1cc(C(=O)N=c2sccn2C)c([N+](=O)[O-])cc1OC	14%	4%	-5%	46%	-25%	18%
NC(=O)c1c(NC(=O)CCCC(=O)O)sc2c1CCCCCC2	u	2%	27µM*	50µM*	-31%[57.1 µM]	79µM*
